Test results taken from PubChem BioAssay (NCI).
The panel holds about 83,000 compounds, 20% with a hit somewhere; the sample as a whole holds those more often.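 Growth was measured after 48 h exposure to one concentration of compound in 96-well plates. Values under 10 count as active.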 Calls of active or inactive are those of the source.

Test system: BT-549 breast
Test: NCI-60 one-dose screen, 48 h (100 = growth as untreated, 0 = no growth, -100 = all killed)
Conditions: 10 µM unless noted
Description: Growth inhibition of the BT-549 human tumor cell line is measured as a screen for anti-cancer activity. Cells are grown in 96 well plates and exposed to the test compound for 48 hours. Compounds are tested at a single concentration, which is 10^-5 M for most compounds. The reported endpoint is percent growth (GI% or GIPRCNT), where numbers from 0 - 100% represent growth inhibition, and numbers from -100% - 0 represent cell death. For example, a value of 40 represents 60% growth inhibition. A value of 0 means no net growth occurred over the course of the experiment. A value of -40 indicates 40% of cells at the beginning of the experiment died by the end of the experiment. A value of -100 means all cells are dead at the end of the experiment.
NCI-60 Human Tumor Cell Lines Screen was performed using the standard one-dose NCI protocol, which is described in more detail at https://dtp.cancer.gov/discovery_development/nci-60/default.htm.
Compounds with GIPRCNT values below 10 were considered active. Activity score was based on GIPRCNT using the following formula: […]
Score is 0 for GIPRCNT values of 100 or above, 50 for GIPRCNT values of 0, and 100 for GIPRCNT values of -100.

Q: How did the growth turn out when `CC(=O)Nc1ccc(NC(=O)c2ccc([As](O)O)cc2)cc1` was run?
A: 113% (inactive)

Q: How did the growth turn out when `COc1ccc(/C=C\c2cc(OC)c(OC)c(OC)c2)cc1OCC(=O)Nc1nc2ccc(OC(F)(F)F)cc2s1` was run?
A: 58.7% (inactive)

Q: How did the growth turn out when `CC(C)=CCC[C@H](C(=O)O)[C@@H]1CC[C@]2(C)C3=C(CC[C@@]12C)[C@@]1(C)CC[C@H](O)C(C)(C)[C@@H]1CC3` was run?
A: 75.2% (inactive)

Q: With `Cc1cc(N(CCCl)CCCl)ccc1C=Nc1ccc(-c2csc(Cc3ccccc3)n2)cc1` as the molecule, how does the growth read?
A: 69% (inactive)

Q: For `CN1CCC(c2c[nH]c3ccccc23)C1` (stereo not given), which growth is on record?
A: 110% (inactive)

Q: With `N#C[Se]Cc1cc(-c2ccccc2)n(-c2ccc(S(N)(=O)=O)cc2)n1` as the molecule, how does the growth read?
A: -34.6% (active)

Q: With `Cc1cc(C)c(CBr)c(C)c1` as the molecule, how does the growth read?
A: 105% (inactive)

Q: Which growth does the source give for `CC[CH2][Sn]([Cl])([Cl])[CH2]CC` here?
A: 60.7% (inactive)

Q: For `CCCCCCCCCCCCNC(c1ccccc1)C(O)c1ccccc1` (stereo not given), which growth is on record?
A: 103% (inactive)

Q: For `Cc1c(NS(=O)(=O)c2ccccc2)ccc([N+](=O)[O-])c1Cl`, which growth is on record?
A: 77.7% (inactive)

Q: `COC(=O)C12CC(NC(=O)c3csc([C@@H](C[C@H](C(C)C)N(C)C(=O)[C@@H](NC(=O)[C@H]4CCCCN4C)C4CC4)OC(C)=O)n3)(C1)C2` was tested. Which growth did it give?
A: -10.9% (active)

Q: Which growth does the source give for `CC(=O)O[C@@H]1CC[C@]2(C)[C@H]3CC[C@]4(C)C(=O)CC[C@H]4[C@@H]3C[C@@H]3SC(N)=N[C@@]32C1` here?
A: 45.2% (inactive)

Q: For `C[S+]1C=Cc2ccccc2C1c1ccc(Cl)cc1` (stereo not given), which growth is on record?
A: 85.6% (inactive)

Q: Which growth does the source give for `CC(C)CCC1(CCCl)C(=O)NC(=O)NC1=O` here?
A: 102% (inactive)

Q: Which growth does the source give for `O=C1OCC2=C1C(c1ccccc1)c1cc3c(cc1N2)OCO3` (stereo not given) here?
A: -5.6% (active)

Q: Which growth does the source give for `COC(=O)[C@@H](C)C[C@H](Cc1ccccc1)NC(=O)c1csc([C@@H](C[C@H](C(C)C)N(C)C(=O)[C@@H](NC(=O)[C@H]2CCCCN2C)C2CCCCC2)OC(C)=O)n1` here?
A: -11.8% (active)

Q: With `COc1cc2c(cc1OCCCCn1c(-c3cccs3)nc3ccccc31)N=C[C@@H]1CCCN1C2=O` as the molecule, how does the growth read?
A: -55.6% (active)

Q: With `COc1cc2c(cc1OCCCCCn1c(-c3ccco3)nc3ccccc31)N=C[C@@H]1CCCN1C2=O` as the molecule, how does the growth read?
A: 18% (inactive)

Q: `C=CC[PH+](c1ccccc1)c1ccccc1.C=CC[PH+](c1ccccc1)c1ccccc1.[Cl][Pt][Cl]` was tested. Which growth did it give?
A: 78% (inactive)

Q: With `CCOC(=O)c1c(C)n(Cc2ccccc2)c2cc(CN(C)C)c(O)cc12` as the molecule, how does the growth read?
A: 64.7% (inactive)

Q: For `CCCC[C@H](NC(=O)[C@H]1CCCCN1C)C(=O)N(C)[C@H](C[C@@H](OC(C)=O)c1nc(C(=O)N[C@@H](Cc2ccccc2)C[C@H](C)C(=O)OCC)cs1)C(C)C`, which growth is on record?
A: -25.6% (active)

Q: For `COC(=O)CC12CC(NC(=O)c3csc([C@@H](C[C@H](C(C)C)N(C)C(=O)[C@@H](NC(=O)[C@H]4CCCCN4C)C(C)C)OC(C)=O)n3)(C1)C2`, which growth is on record?
A: -19.8% (active)

Q: For `O=C1C(Cl)=C(N2CCOCC2)C(=O)c2ccccc21`, which growth is on record?
A: 106% (inactive)

Q: `CN1C(=O)C(=Cc2cn(CCCCCCn3c4ccccc4c(=O)c4ccccc43)c3ccccc23)C(=O)N(C)C1=O` was tested. Which growth did it give?
A: 91.2% (inactive)

Q: With `C[C@]12CC[C@@H]3c4ccc(Oc5nc(N6CC6)nc(N6CC6)n5)cc4CC[C@H]3[C@@H]1CCC2=O` as the molecule, how does the growth read?
A: 53.9% (inactive)

Q: With `c1cc2c(c3c1CCNC3)OCO2` as the molecule, how does the growth read?
A: 97.4% (inactive)

Q: Which growth does the source give for `O=C([O][Hg][CH2]C1COCC([CH2][Hg][O]C(=O)c2ccccc2)O1)c1ccccc1` (stereo not given) here?
A: 97.4% (inactive)

Q: How did the growth turn out when `CCC(O)(CN)c1ccccc1` (stereo not given) was run?
A: 104% (inactive)

Q: `Cc1ccc(N2COOC3(OOC2)C2CC4CC(C2)CC3C4)cc1` was tested. Which growth did it give?
A: 95.7% (inactive)

Q: `CC[C@H](C)[C@H](NC(=O)[C@H]1CCCCN1C)C(=O)N(C)[C@H](C[C@@H](OC(C)=O)c1cccc(C(=O)N[C@@H](Cc2ccccc2)C[C@H](C)C(=O)O)n1)C(C)C` was tested. Which growth did it give?
A: -18.7% (active)

Q: For `CC(=O)O[C@H](C[C@H](C(C)C)N(C)C(=O)[C@@H](NC(=O)[C@H]1CCCCN1C)C(C)(C)C)c1nc(C(=O)N[C@@H](Cc2ccccc2)C[C@H](C)C(=O)O)cs1`, which growth is on record?
A: -23.6% (active)

Q: Which growth does the source give for `CCN(CC)CCOC(=O)C(OC(C)C)(c1ccccc1)c1ccccc1` here?
A: 96.6% (inactive)

Q: For `COc1cc(C=Nc2cccc(C(=O)O)c2)ccc1N(CCCl)CCCl`, which growth is on record?
A: 103% (inactive)

Q: How did the growth turn out when `CC(C)=CCC/C(C)=C/C=N\N=C(/N)N[N+](=O)[O-]` was run?
A: 92.8% (inactive)

Q: How did the growth turn out when `COC(=O)[C@@H](C)C[C@H](Cc1ccccc1)NC(=O)c1csc([C@@H](C[C@H](C(C)C)N(C)C(=O)[C@@H](NC(=O)[C@H]2CCCN2C)C2CC2)OC(C)=O)n1` was run?
A: -9.2% (active)

Q: `OCCNC(Cc1ccccc1)c1ccc2c(c1)OCO2` (stereo not given) was tested. Which growth did it give?
A: 81.2% (inactive)

Q: How did the growth turn out when `CC1=C(CN)C2=C(C)C3(CC3)[C@@](C)(O)C(=O)C2=C1` was run?
A: 63.3% (inactive)

Q: Which growth does the source give for `C[N+](C)(C)Cc1cc(Cl)ccc1O` here?
A: 91.9% (inactive)

Q: How did the growth turn out when `COc1ccc(Nc2ccc([N+](=O)[O-])cc2[N+](=O)[O-])cc1CN(CCCl)CCCl` was run?
A: 40.1% (inactive)

Q: For `COc1cc2c(=O)n(C3CCCCCCC3)c3c4cc[nH]c4ncc3c2cc1OC`, which growth is on record?
A: 44.6% (inactive)
